The results in this text go back to PubChem BioAssay (NCATS).

Records with an inconclusive call do not appear. Entries that show only a call come without a potency. The source made the active and inactive calls. Calls follow the shape of the full dose curve.

One test in a line: Primary qHTS for Huh7 cytotoxicity: counterscreen for inhibitors of MERS-S pseudotyped particle cell entry (AID 1479147). Particulars: cell viability read-out; series mostly up to 57.1 µM. (In qHTS, concentration-response curves come from the screen itself.)
For `COc1cccc(C(=O)CCN[C@@H](C)[C@H](O)c2ccccc2)c1`, the Potency entry was “inactive”.
With `CC(C)CN(C[C@@H](OP(=O)(O)O)[C@H](Cc1ccccc1)NC(=O)O[C@H]1CCOC1)S(=O)(=O)c1ccc(N)cc1`, the Potency result was “inactive”.
In the case of `Cc1cc(O)cc2c1O[C@](C)(CCC[C@H](C)CCC[C@H](C)CCCC(C)C)CC2`, the Potency entry was “inactive”.
Consider `CC(=O)OC(C)OC(=O)C(C)c1ccc(-c2ccccc2)c(F)c1` (stereo unspecified), for which the Potency result is “inactive”.
`CC[C@H](C)C(=O)O[C@H]1C[C@H](O)C=C2C=C[C@H](C)[C@H](CC[C@@H](O)C[C@@H](O)CC(=O)O)[C@H]21`: the Potency entry is “inactive”.
As to `c1ccc2c(c1)sc1ccccc12`, the Potency entry is “inactive”.
Regarding `O=C(OOC(=O)c1ccccc1)c1ccccc1`, the Potency entry is “inactive”.
Consider `CCCOC(=O)c1ccccc1`, for which the Potency result was “inactive”.
Same read-out and setting: to `C=CC1=C(C(=O)O)N2C(=O)[C@@H](NC(=O)/C(=N\O)c3csc(N)n3)[C@H]2SC1` (stereo in doubt) belongs “inactive”; to `CN1[C@@H]2CC[C@H]1CC(OC(c1ccccc1)c1ccccc1)C2` (stereo partly specified), “inactive”; to `CCOc1ccc(NS(=O)(=O)c2ccc(N)cc2)nn1`, “inactive”.
Still for that read-out and setting: to `Oc1ccccc1` belongs “inactive”.
Same read-out and setting: in the case of `CC(C)Cc1ccc(CC(=O)O)cc1` it was “inactive”.
On to `NC[C@H]1O[C@H](O[C@H]2[C@H](O)[C@@H](O[C@H]3O[C@H](CO)[C@@H](O)[C@H](N)[C@H]3O)[C@H](N)C[C@@H]2N)[C@H](O)[C@@H](O)[C@@H]1O`, for which the outcome was “inactive [at 5.34 µM]”.
Regarding `Cc1ccnc(NS(=O)(=O)c2ccc(N)cc2)n1`, the Potency entry is “inactive”.
On the same count and under the same terms, to `O=C(/C=C/c1ccccc1)OCc1ccccc1` belongs “inactive”.
The same measure, in the same setting: in the case of `Cc1cc2nc3c(=O)[nH]c(=O)nc-3n(C[C@H](O)[C@H](O)[C@H](O)CO)c2cc1C` it was “inactive”; in that of `Cc1c(N(C)CS(=O)(=O)O)c(=O)n(-c2ccccc2)n1C`, “inactive”.
Still for that read-out and setting: in the case of `O=C(C1CCCCC1)N1CC(=O)N2CCCc3ccccc3C2C1` (stereo unspecified) it was “inactive”.
Take `CCc1oc2ccccc2c1C(=O)c1cc(I)c(O)c(I)c1`: the Potency entry is “inactive”.
Still for that read-out and setting: in the case of `Cc1c(C)c2c(c(C)c1O)CCC(C)(COc1ccc(CC3SC(=O)NC3=O)cc1)O2` (stereo unspecified) it was “inactive”; in that of `O=C(O)CN(CCN(CC(=O)O)CC(=O)O)CCN(CC(=O)O)CC(=O)O`, “inactive”.
On the same count and under the same terms, in the case of `CC1(C)S[C@@H]2[C@H](NC(=O)C(c3ccccc3)S(=O)(=O)O)C(=O)N2[C@H]1C(=O)O` (stereo partly specified) it was “inactive”; in that of `CC(C)(Sc1cc(C(C)(C)C)c(O)c(C(C)(C)C)c1)Sc1cc(C(C)(C)C)c(O)c(C(C)(C)C)c1`, “inactive”; in that of `Cc1ccc(C(=O)C(C)CN2CCCCC2)cc1` (stereo unspecified), “inactive”.
For `O=C1[O][Bi][O]c2ccccc21`, the outcome was “inactive [at 0.573 µM]”.
As for `COC(=O)c1ccc(O)cc1`, the Potency result is “inactive”.
On the same count and under the same terms, to `CN1CCN2c3ncccc3Cc3ccccc3C2C1` (stereo unspecified) belongs “inactive”; to `NCc1ccc(S(N)(=O)=O)cc1`, “inactive”; to `COc1c(N2C[C@@H]3CCCN[C@@H]3C2)c(F)cc2c(=O)c(C(=O)O)cn(C3CC3)c12`, “inactive”.
Still for that read-out and setting: in the case of `COC(=O)CCCCC(CCSS/C(CCO)=C(\C)N(C=O)Cc1cnc(C)nc1N)SC(C)=O` (stereo unspecified) it was “inactive”.
For the molecule `CC(=O)[C@H]1CC[C@H]2[C@@H]3C[C@H](C)C4=CC(=O)CC[C@]4(C)[C@H]3[C@@H](O)C[C@]12C`, the Potency entry is “inactive”.
`Nc1nc(N)nc(-c2cc(Cl)ccc2Cl)n1`: the Potency entry was “inactive”.
Turning to `Clc1cccc(Cl)c1NC1=NCCN1`, the Potency entry was “inactive”.
On the same count and under the same terms, in the case of `CCCCC(CC)CNC(=O)CC(C)OC(=O)CCC(=O)O` (stereo unspecified) it was “inactive”; in that of `CCN1C(=O)NC(c2ccccc2)C1=O` (stereo unspecified), “inactive”.
As for `NCCCNCCSP(=O)(O)O`, the outcome is “inactive [at 11.4 µM]”.
With `CCCCCCNC(=O)n1cc(F)c(=O)[nH]c1=O`, the Potency result is “inactive”.

The nature of another test: Primary qHTS for inhibitors of MERS-S pseudo-typed particle cell entry (AID 1479149). Also: nearly all actives have a fitted effect of over 60% in size. Also: potency is read from the fitted curve at half-maximal effect. Particulars: MERS-S pseudotyped particle entry, luciferase; series mostly up to 57.1 µM.
`COc1cccc(C(=O)CCN[C@@H](C)[C@H](O)c2ccccc2)c1`: the Potency result was “inactive”.
For the molecule `CC(C)CN(C[C@@H](OP(=O)(O)O)[C@H](Cc1ccccc1)NC(=O)O[C@H]1CCOC1)S(=O)(=O)c1ccc(N)cc1`, the Potency result was “inactive”.
Take `Cc1cc(O)cc2c1O[C@](C)(CCC[C@H](C)CCC[C@H](C)CCCC(C)C)CC2`: the Potency entry is “inactive”.
The same measure, in the same setting: to `CC(=O)OC(C)OC(=O)C(C)c1ccc(-c2ccccc2)c(F)c1` (stereo unspecified) belongs “inactive”.
On to `CC[C@H](C)C(=O)O[C@H]1C[C@H](O)C=C2C=C[C@H](C)[C@H](CC[C@@H](O)C[C@@H](O)CC(=O)O)[C@H]21`, for which the Potency entry was “inactive”.
For `c1ccc2c(c1)sc1ccccc12`, the Potency entry is “inactive”.
In the case of `O=C(OOC(=O)c1ccccc1)c1ccccc1`, the Potency result is “inactive”.
The same measure, in the same setting: in the case of `CCCOC(=O)c1ccccc1` it was “inactive”; in that of `C=CC1=C(C(=O)O)N2C(=O)[C@@H](NC(=O)/C(=N\O)c3csc(N)n3)[C@H]2SC1` (stereo in doubt), “inactive”.
Same read-out and setting: in the case of `CN1[C@@H]2CC[C@H]1CC(OC(c1ccccc1)c1ccccc1)C2` (stereo partly specified) it was 14.1 µM (active); in that of `CCOc1ccc(NS(=O)(=O)c2ccc(N)cc2)nn1`, “inactive”; in that of `Oc1ccccc1`, “inactive”.
Same read-out and setting: to `CC(C)Cc1ccc(CC(=O)O)cc1` belongs “inactive”.
For `NC[C@H]1O[C@H](O[C@H]2[C@H](O)[C@@H](O[C@H]3O[C@H](CO)[C@@H](O)[C@H](N)[C@H]3O)[C@H](N)C[C@@H]2N)[C@H](O)[C@@H](O)[C@@H]1O`, the outcome was “inactive [at 5.34 µM]”.
Turning to `Cc1ccnc(NS(=O)(=O)c2ccc(N)cc2)n1`, the Potency entry was “inactive”.
`O=C(/C=C/c1ccccc1)OCc1ccccc1`: the Potency result was “inactive”.
On to `Cc1cc2nc3c(=O)[nH]c(=O)nc-3n(C[C@H](O)[C@H](O)[C@H](O)CO)c2cc1C`, for which the Potency entry is “inactive”.
Same read-out and setting: in the case of `Cc1c(N(C)CS(=O)(=O)O)c(=O)n(-c2ccccc2)n1C` it was “inactive”; in that of `O=C(C1CCCCC1)N1CC(=O)N2CCCc3ccccc3C2C1` (stereo unspecified), “inactive”.
Still for that read-out and setting: in the case of `CCc1oc2ccccc2c1C(=O)c1cc(I)c(O)c(I)c1` it was “inactive”; in that of `Cc1c(C)c2c(c(C)c1O)CCC(C)(COc1ccc(CC3SC(=O)NC3=O)cc1)O2` (stereo unspecified), 25.1 µM (active).
As for `O=C(O)CN(CCN(CC(=O)O)CC(=O)O)CCN(CC(=O)O)CC(=O)O`, the Potency entry is “inactive”.
On the same count and under the same terms, in the case of `CC1(C)S[C@@H]2[C@H](NC(=O)C(c3ccccc3)S(=O)(=O)O)C(=O)N2[C@H]1C(=O)O` (stereo partly specified) it was “inactive”; in that of `CC(C)(Sc1cc(C(C)(C)C)c(O)c(C(C)(C)C)c1)Sc1cc(C(C)(C)C)c(O)c(C(C)(C)C)c1`, “inactive”; in that of `Cc1ccc(C(=O)C(C)CN2CCCCC2)cc1` (stereo unspecified), “inactive”.
`O=C1[O][Bi][O]c2ccccc21`: the outcome is “inactive [at 0.573 µM]”.
As to `COC(=O)c1ccc(O)cc1`, the Potency result is “inactive”.
Take `CN1CCN2c3ncccc3Cc3ccccc3C2C1` (stereo unspecified): the Potency result was “inactive”.
Same read-out and setting: to `NCc1ccc(S(N)(=O)=O)cc1` belongs “inactive”; to `COc1c(N2C[C@@H]3CCCN[C@@H]3C2)c(F)cc2c(=O)c(C(=O)O)cn(C3CC3)c12`, “inactive”.
In the case of `COC(=O)CCCCC(CCSS/C(CCO)=C(\C)N(C=O)Cc1cnc(C)nc1N)SC(C)=O` (stereo unspecified), the Potency entry was “inactive”.
On to `CC(=O)[C@H]1CC[C@H]2[C@@H]3C[C@H](C)C4=CC(=O)CC[C@]4(C)[C@H]3[C@@H](O)C[C@]12C`, for which the Potency result was “inactive”.
Turning to `Nc1nc(N)nc(-c2cc(Cl)ccc2Cl)n1`, the Potency result is “inactive”.
`Clc1cccc(Cl)c1NC1=NCCN1`: the Potency result is “inactive”.
On the same count and under the same terms, in the case of `CCCCC(CC)CNC(=O)CC(C)OC(=O)CCC(=O)O` (stereo unspecified) it was “inactive”; in that of `CCN1C(=O)NC(c2ccccc2)C1=O` (stereo unspecified), “inactive”.
Consider `NCCCNCCSP(=O)(O)O`, for which the outcome was “inactive [at 11.4 µM]”.
Consider `CCCCCCNC(=O)n1cc(F)c(=O)[nH]c1=O`, for which the Potency is 5.01 µM (active).
